# Data: PubChem BioAssay (EPA / NIEHS)
# Results filed as inconclusive are left out. Calls of active or inactive are those of the source. How the source made its calls: active means hit-call score of the fitted dose curve at least 0.9, where 1 is the maximum; inconclusive means response in the unintended direction; inactive means score below 0.9.
# Target: rat CYP1A2, Cyp1a2 (gene 24297) (UniProt P04799)
# Test: NVS_ADME_rCYP1A2: NovaScreen (NVS) CYP450-related Enzyme Activity (ADME) Assay for rat CYP1A2 (AID 2283115)
# Experimental: NVS_ADME_rCYP1A2 is a biochemical, single-readout assay that uses extracted gene-proteins in a cell-free assay. Measurements were taken 1 hour after chemical dosing in a 96-well plate.NVS_ADME_rCYP1A2 is one of one assay component(s) measured or calculated from the NVS_ADME_rCYP1A2 assay. It is designed to make measurements of enzyme activity, a form of enzyme reporter, as detected with fluorescence intensity signals by Fluorescence technology.Data from the assay component NVS_ADME_rCYP1A2 was analyzed into 1 assay endpoint. This assay endpoint, NVS_ADME_rCYP1A2, was analyzed in the positive analysis fitting direction relative to Acetonitrile as the negative control and baseline of activity. Using a type of enzyme reporter, loss-of-signal activity can be used to understand changes in the enzymatic activity as they relate to the gene Cyp1a2. Furthermore, this assay endpoint can be referred to as a primary readout, because this assay has produced multiple assay endpoints where this one serves a enzymatic activity function. To generalize the intended target to other relatable targets, this assay endpoint is annotated to the cyp intended target family, where the subfamily is xenobiotic metabolism.
# Binding assays used specific radioligands (tritiated, iodinated) with non-radioactive competitive displacement ligands in agonist or antagonist protocols (as indicated) and various reference compounds and inhibitors to titrate specific binding to receptors and transporters. Most enzyme assays (CYPs, kinases, phosphatases, proteases, HDACs) used recombinant protein and specific substrates (fluorescence mostly, some colorimetric and radioactive) and inhibitors, followed by a biochemical separation of substrate and product. All assays for the biochemical HTS were initially run in duplicate at a single concentration (10 uM for CYP450 assays and 25 uM for all others). […] Each assay was run with positive and negative controls, and concurrent controls on every plate. The follow-up (secondary) screen tested active chemical-pairs in concentration series, as well as a few additional assays not tested in the primary screen, some selected negative inactives, and several cases re-run in the concentration series for confirmatory purposes.
# rat CYP1A2, Cyp1a2 (gene 24297), sequence (P04799 whole entry, looked up): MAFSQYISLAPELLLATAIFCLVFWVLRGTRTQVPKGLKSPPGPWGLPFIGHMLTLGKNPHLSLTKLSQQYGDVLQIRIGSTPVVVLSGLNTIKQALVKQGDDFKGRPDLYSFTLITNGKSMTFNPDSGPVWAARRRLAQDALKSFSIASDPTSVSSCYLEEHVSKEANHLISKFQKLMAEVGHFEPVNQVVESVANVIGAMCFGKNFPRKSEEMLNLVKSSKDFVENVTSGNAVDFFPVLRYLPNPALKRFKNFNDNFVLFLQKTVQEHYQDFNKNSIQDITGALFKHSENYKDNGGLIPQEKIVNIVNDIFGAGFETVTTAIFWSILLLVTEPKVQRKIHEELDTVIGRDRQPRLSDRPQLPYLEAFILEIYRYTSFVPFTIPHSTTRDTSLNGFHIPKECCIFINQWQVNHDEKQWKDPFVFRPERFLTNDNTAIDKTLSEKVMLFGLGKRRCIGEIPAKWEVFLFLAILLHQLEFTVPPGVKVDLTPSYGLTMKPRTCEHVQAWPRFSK
SMILES,outcome,AC50
CNNCc1ccc(C(=O)NC(C)C)cc1,inactive,–
c1cc[nH]c1,inactive,–
O=C1c2ccccc2C(=O)c2c(O)ccc(O)c21,inactive,–
O=C1OC2(c3cc(Br)c(O)c(Br)c3Oc3c2cc(Br)c(O)c3Br)c2c(Cl)c(Cl)c(Cl)c(Cl)c21,inactive,–
O=S1(=O)CC(Cl)(Cl)C(Cl)(Cl)C1,inactive,–
NC(=S)NNC(N)=S,inactive,–
COC(=O)CSc1cc(N=c2sc(=O)n3n2CCCC3)c(F)cc1Cl,inactive,–
CO[Si](CCC1CCC2OC2C1)(OC)OC (centres undefined),inactive,–
CN(C)C(=O)Nc1ccc(Cl)c(Cl)c1,inactive,–
CCCCCCC(C)OC(=O)CCCCC(=O)OC(C)CCCCCC (centres undefined),inactive,–
CCCCOCCOCCOCc1cc2c(cc1CCC)OCO2,inactive,–
c1ccc2sc(SN(C3CCCCC3)C3CCCCC3)nc2c1,inactive,–
c1ccc2[nH]c(-c3cscn3)nc2c1,inactive,–
CCOC(=O)C1=NOC(c2ccccc2)(c2ccccc2)C1,inactive,–
CCC(C)c1cc([N+](=O)[O-])cc([N+](=O)[O-])c1OC(=O)OC(C)C (centres undefined),inactive,–
c1ccc2c(c1)c1cccc3ccc4cccc2c4c31,inactive,–
COc1ccc(C(=O)/C(Br)=C\C(=O)O)cc1,inactive,–
CCN(CC)c1ccc2c(C)cc(=O)oc2c1,–,8.15 µM (active)
CSC(=O)c1cccc2nnsc12,inactive,–
